High-throughput results: PubChem BioAssay, National Center for Advancing Translational Sciences (NCATS)
TDP1 cell noCPT: qHTS for Inhibitors of human tyrosyl-DNA phosphodiesterase 1 (TDP1): qHTS in cells in absence of CPT; DT40 Tdp1-/- hTDP1 cells, no CPT, ATP luminescence, 48 h; Potency, µM (series often up to 46.2 µM), without a hit: top-dose activity change, negative = growth inhibition, actives largely listed as inhibitors; 420,000 tested, 15% active; AID 686978, 2013; further: nearly all actives have a fitted effect of over 55% in size
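Readout: luminescence from CellTiter-Glo after 30 min in the dark at RT. Cells: DT40 Tdp1-/- with stable hTDP1, 400/well. Exposure: compounds alone, ≥48 hr, 37 °C.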
HT1080-NT tox: kills 2HG-producing HT-1080-NT fibrosarcoma cells | HT-1080-NT fibrosarcoma viability, CellTiter-Glo ATP luminescence, 48 h | Potency, µM (doses to about 46.1 µM), for inactives: at the top dose activity, negative = less viability, hits mostly cytotoxic | 360,000 tested, 1.6% active | AID 686970;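 further: NT is the 2HG producing partner of a matched IDH1 knockdown line; 0% = DMSO-treated cells and -100% = media-only wells without cells; nearly all actives have a fitted effect of over 55% in size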
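HT-1080-NT; 750 cells/well; 5% FBS RPMI; 48 h compound, 37 degrees C; CellTiter-Glo luminescence; curve fitting and curve-class assignment.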
HT1080 IDH1KD tx: HT-1080 IDH1 knockdown cell toxicity (counter line); Potency, µM (titrated, usually from 46.1 µM), inactives show top-dose activity, negative = toxicity, actives largely listed as cytotoxic; 360,000 tested, 2% active; HT-1080 IDH1 knockdown viability, ATP luminescence, 48 h; AID 686971;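 further: 0% = DMSO wells and -100% = cell-free medium wells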
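Cytotoxicity counter-line: IDH1KD HT-1080, 48 h, CellTiter-Glo. Curves classed by r2, magnitude and activity.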
DT40 TDP1 CPT: growth inhibition of DT40 Tdp1-/-;hTDP1 cells with camptothecin (screen for TDP1 inhibitors) | chicken DT40 Tdp1-/-;hTDP1 cells + 20 nM CPT, ATP luminescence, 48 h | Potency, µM (top dose mostly 46.2 µM), for inactives: at the top dose activity change, negative = growth inhibition, most hits filed as inhibitors | 420,000 tested, 12% active; further: nearly all actives have a fitted effect of over 55% in size
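Cell growth measured by CellTiter-Glo luminescence after a minimum 48 h, 37 C compound exposure with 20 nM CPT in Tdp1-knockout DT40 cells stably expressing hTDP1, seeded 400/well; qHTS titration format.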
KB-3-1 cytotox: kills parental KB-3-1 adenocarcinoma cells; KB-3-1 viability, CellTiter-Glo ATP luminescence, 72 h; Potency, µM (titrated, usually from 46.1 µM), most hits filed as cytotoxic; 400,000 tested, 1.4% active; AID 1347075; further: nearly all actives have a fitted effect of over 60% in size
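Here the drug-naive KB-3-1 line serves as comparator for MDR sub-line selectivity; cells received compound titrations, 72 h at 37 °C, then CellTiter-Glo readout.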
KB-V1 MDR tox: KB-V1 MDR subline cytotoxicity; AID 1347076; KB-V1 MDR cells viability, CellTiter-Glo, 72 h; 400,000 tested, 3.4% active; Potency, µM (series often up to 46.1 µM), most hits filed as cytotoxic; further: nearly all actives have a fitted effect of over 60% in size
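Compound-treated KB-V1 multidrug-resistant cells, 72 h, 37 degrees C; viability by CellTiter-Glo. Fitted qHTS curves give the values.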
Active calls of the source: *; i = inactive; ? = inconclusive; nt = no result shown; ! = not active in a repeat; [ ] = dose if it differs, or a comment. An excerpt weighted towards active compounds, which were near 19% of everything screened. The call rests on the fitted dose curve; in most records, active means well fitted curve in the direction sought with a large enough effect; inconclusive means small, poorly fitted or top-dose-only effect, or another doubt; inactive means no such curve, though single readings can be large; an effect the other way counts as inactive or inconclusive. Unless noted, on the % scale 0 is the no-effect control and ±100 the full control effect; potency means the concentration at half of the fitted maximal effect.

SMILES	TDP1 cell noCPT	HT1080-NT tox	HT1080 IDH1KD tx	DT40 TDP1 CPT	KB-3-1 cytotox	KB-V1 MDR tox
CN1OC[C@@H]2CN[C@H](c3ccc(-c4ccc(C#N)cc4)cc3)C[C@@H]21	23µM*	-3%	-7%	18µM*	i	i
Cc1ccc(-c2cn(-c3ccccc3)c3[n+]2CCCS3)cc1	0.37µM*	?	?	0.65µM*	1.8µM*!	i
COc1ccc(C)cc1S(=O)(=O)N(CC(=O)N1CCOCC1)Cc1ccccc1	-12%	0%	-4%	-9%	i	?
Oc1ccc(/C=N/Nc2nccnc2Cl)cc1	?	16µM*	26µM*	?	16µM*	?
O=C(COc1ccccc1)N=C1SC2CS(=O)(=O)CC2N1c1cccc(F)c1 (centres undefined)	32%	-5%	1%	2%	i	i
O=C(NCC(c1cccnc1)N1CCN(c2ccccc2)CC1)OCc1ccccc1 (centres undefined)	?	11%	3%	?	i	2.6µM*
CCOC(=O)C1=C(C)NC(SCC(=O)O)=NC1c1ccccc1 (centres undefined)	-27%	3%	4%	-8%	i	i
CCc1cc(CNC(=O)c2ccc3nc(Cc4ccc(OC)c(OC)c4)oc3c2)on1	?	-5%	-8%	23µM*	?	?
O=C(Cc1ccc(Cl)cc1Cl)Nc1ccncc1	?	-16%	-24%	12µM*	?	i
CCOC(=O)[C@@H]1[C@H]2COc3cc(OC)ccc3[C@@H]2N2C(=O)N(c3cccc(C)c3)C(=O)[C@]12C	?	?	-3%	?	i	i
CC1(C)CC(=O)C2(CC3=C(CC(C)(C)CC3=O)O2)C(=O)C1	4%	22%	16%	-5%	i	i
CCN(Cc1ccccc1)C(=O)CCc1nc(CN2CCN(C(=O)c3ccc([N+](=O)[O-])cc3)CC2)no1	?	2%	5%	?	i	i
CCOC(=O)N1CCN(C(=O)CSc2ccc3nnc(CCNC(=O)c4ccc(OC)cc4)n3n2)CC1	?	?	-1%	-2%	i	i
COc1cc(/C=N/NC(=O)c2cccnc2)ccc1OS(=O)(=O)c1cc(C)ccc1C	23µM*	-27%	-23%	?	i	i
Cc1c(Cl)cccc1NC(=O)c1ccc2nc(C(C)C)oc2c1	12µM*	nt	nt	?	nt	nt
O=C(CCl)Nc1cc(SCC(O)CO)cc([N+](=O)[O-])c1 (centres undefined)	?	1.8µM*	1.6µM*	4.6µM*	5.8µM*	?
CCOC(=O)C1CCCN(c2ncnc3c2nnn3C)C1 (centres undefined)	-23%	nt	nt	-21%	i	i
OC(c1ccccc1)(c1ccccc1)C1CCN(CCCOc2ccc3c(c2)CCCC3)CC1	5.2µM*	15µM*	13µM*	4.1µM*	?	21µM*
O=C(N/N=C/c1cccc([N+](=O)[O-])c1)C1CC(=O)N(c2ccc(F)cc2)C1 (centres undefined)	?	2%	5%	-25%	i	i
CCc1ccc(OCC(=O)N/N=C\c2ccco2)c([N+](=O)[O-])c1	-19%	15%	1%	-5%	i	i
COc1cccc(NC(=O)CN(c2ccccc2OC)S(=O)(=O)c2cccs2)c1	21µM*	0%	-10%	?	i	i
CCN1C(=O)/C(=C\c2cn(-c3ccccc3)nc2-c2cccnc2)SC1=S	?	7%	14%	15µM*	i	i
N#Cc1ccccc1Cn1c(=O)n(-c2cccc(C(F)(F)F)c2)c(=O)c2sccc21	-26%	nt	nt	?	nt	nt
